Results filed as inconclusive are left out. Active and inactive are the calls of the source. Unless noted, calls come from the whole dose curve; as a rule, active = well fitted curve in the direction sought with a large enough effect in the repeat runs; inconclusive = weak or mixed curves; inactive = no such curve, though single readings can be large; an effect the other way counts as inactive or inconclusive.
Assays:
[1] = qHTS assay to identify small molecule agonists of the peroxisome proliferator-activated receptor delta (PPARd) signaling pathway - cell viability counter screen (AID 743211); note: nearly all actives have a fitted effect of over 55% in size; note: potency is the fitted concentration of half-maximal effect
Outline: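 Luminescent ATP viability assay (CellTiter-Glo, 30 min RT) in UAS-bla HEK293H cells carrying the PPAR delta reporter construct, 3000 cells/well, after a 17 h compound treatment at 37 C.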

[2] = qHTS assay to identify small molecule antagonists of the peroxisome proliferator-activated receptor delta (PPARd) signaling pathway - cell viability counter screen (AID 743213); note: nearly all actives have a fitted effect of over 50% in size; note: potency is the fitted concentration of half-maximal effect
Outline: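 HEK293H cells with the PPARd UAS-bla reporter, co-treated 17 h at 37 C with compounds and L165041 (300 nM final), were lysed with CellTiter-Glo. Luminescence indicated viable cell content.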

[3] = biological target: Peroxisome proliferator-activated receptor delta (Homo sapiens) (UniProt Q03181); experiment: qHTS assay to identify small molecule antagonists of the peroxisome proliferator-activated receptor delta (PPARd) signaling pathway (AID 743215; active = well fitted inhibition curve with a large enough effect in the signal ratio in the repeat runs, not every such curve was filed as active; the % refers to the signal ratio;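 note: cells stimulated with agonist L165041 at 300 nM final during compound exposure; series mostly up to about 62 µM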)
Peroxisome proliferator-activated receptor delta (Homo sapiens), sequence (Q03181 whole entry, looked up): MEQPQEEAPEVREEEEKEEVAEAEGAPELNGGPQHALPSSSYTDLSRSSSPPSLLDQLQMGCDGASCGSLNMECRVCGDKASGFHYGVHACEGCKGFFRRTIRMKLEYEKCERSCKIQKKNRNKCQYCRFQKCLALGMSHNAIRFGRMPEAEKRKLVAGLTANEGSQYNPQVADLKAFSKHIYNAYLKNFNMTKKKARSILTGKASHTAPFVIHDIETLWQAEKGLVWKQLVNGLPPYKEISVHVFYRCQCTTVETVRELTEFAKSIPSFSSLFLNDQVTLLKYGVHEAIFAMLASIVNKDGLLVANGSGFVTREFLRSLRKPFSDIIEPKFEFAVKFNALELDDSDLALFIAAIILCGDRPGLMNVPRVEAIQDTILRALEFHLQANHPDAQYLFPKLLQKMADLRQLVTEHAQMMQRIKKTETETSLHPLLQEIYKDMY
Outline: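 Antagonist-mode beta-lactamase reporter screen: HEK293H cells with UAS-bla under PPARd control, stimulated by 300 nM L165041 (final) alongside test compound for 17 h at 37 C, then FRET fluorescence after 2 h substrate incubation.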

[4] = biological target: Bile acid receptor (Homo sapiens) (UniProt Q96RI1); experiment: qHTS assay to identify small molecule antagonists of the farnesoid-X-receptor (FXR) signaling pathway (AID 743217; active = well fitted inhibition curve with a large enough effect in the signal ratio in the repeat runs, not every such curve was filed as active; the % refers to the signal ratio)
Bile acid receptor (Homo sapiens), sequence (Q96RI1 whole entry, looked up): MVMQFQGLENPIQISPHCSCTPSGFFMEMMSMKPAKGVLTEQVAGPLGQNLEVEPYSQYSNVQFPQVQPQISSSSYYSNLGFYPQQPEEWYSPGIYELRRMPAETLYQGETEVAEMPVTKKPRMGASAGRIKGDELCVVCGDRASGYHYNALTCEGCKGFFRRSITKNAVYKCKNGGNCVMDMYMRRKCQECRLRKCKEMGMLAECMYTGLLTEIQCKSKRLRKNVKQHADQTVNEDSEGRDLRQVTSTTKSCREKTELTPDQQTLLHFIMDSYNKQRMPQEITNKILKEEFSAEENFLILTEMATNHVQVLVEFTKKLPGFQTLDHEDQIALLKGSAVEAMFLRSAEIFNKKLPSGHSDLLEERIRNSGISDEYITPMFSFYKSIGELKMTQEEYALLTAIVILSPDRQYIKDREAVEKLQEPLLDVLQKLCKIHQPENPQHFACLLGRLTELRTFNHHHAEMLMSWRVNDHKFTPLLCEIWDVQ
Outline: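 Beta-lactamase reporter under UAS control in HEK 293T cells; compound exposure 16 h at 37 °C in the presence of chenodeoxycholic acid (50 uM final); signal from B/G FRET substrate after 2 h at room temperature.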

[5] = qHTS assay to identify small molecule agonists of the farnesoid-X-receptor (FXR) signaling pathway - cell viability counter screen (AID 743218); note: nearly all actives have a fitted effect of over 45% in size; note: potency is the fitted concentration of half-maximal effect
Outline: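 In GeneBLAzer FXR-UAS-bla HEK 293T cells, compounds act for 16 h at 37 C. Cell viability is then scored in the reporter wells by CellTiter-Glo, 30 min at RT, luminescence.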

[6] = biological target: Bile acid receptor (Homo sapiens) (UniProt Q96RI1); experiment: qHTS assay to identify small molecule agonists of the farnesoid-X-receptor (FXR) signaling pathway (AID 743220; active = well fitted activation curve with a large enough effect in the signal ratio in the repeat runs, not every such curve was filed as active; the % refers to the signal ratio)
Outline: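 Beta-lactamase reporter under UAS control in GeneBLAzer FXR HEK 293T cells (5000/well) measured with LiveBLAzer FRET substrate after 2 h at room temperature. Compound exposure lasted 16 h at 37C.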

[7] = qHTS assay to identify small molecule antagonists of the farnesoid-X-receptor (FXR) signaling pathway - cell viability counter screen (AID 743221; active = well fitted cell-killing curve with a large enough effect in the repeat runs, not every such curve was filed as active; note: nearly all actives have a fitted effect of over 50% in size; note: potency is the fitted concentration of half-maximal effect)
Outline: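 In GeneBLAzer FXR-UAS-bla HEK 293T cells stimulated with 50 uM chenodeoxycholic acid (final), compounds acted for 16 h at 37 C. Viability was assessed afterwards by CellTiter-Glo luminescence.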

[8] = biological target: Vitamin D3 receptor (Homo sapiens) (UniProt P11473); experiment: qHTS assay to identify small molecule antagonists of the vitamin D receptor (VDR) signaling pathway (AID 743223; active = well fitted inhibition curve with a large enough effect in the signal ratio in the repeat runs, not every such curve was filed as active; the % refers to the signal ratio)
Vitamin D3 receptor (Homo sapiens), sequence (P11473 whole entry, looked up): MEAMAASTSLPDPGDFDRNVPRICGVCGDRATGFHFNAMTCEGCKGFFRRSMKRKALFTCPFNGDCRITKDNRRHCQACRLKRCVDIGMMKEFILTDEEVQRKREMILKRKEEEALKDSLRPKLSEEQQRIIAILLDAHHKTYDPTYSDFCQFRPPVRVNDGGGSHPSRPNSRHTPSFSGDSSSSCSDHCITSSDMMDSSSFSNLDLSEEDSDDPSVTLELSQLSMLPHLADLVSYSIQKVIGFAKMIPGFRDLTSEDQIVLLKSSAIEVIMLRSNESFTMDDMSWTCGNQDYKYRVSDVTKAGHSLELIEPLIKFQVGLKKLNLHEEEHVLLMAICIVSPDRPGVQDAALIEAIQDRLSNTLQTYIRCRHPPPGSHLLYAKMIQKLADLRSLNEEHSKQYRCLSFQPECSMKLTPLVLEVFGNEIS
Outline: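 Agonist 1alpha,25-dihydroxyvitamin D3 (3 nM in well) was added with each compound to VDR-bla cells preincubated 4 h. Cells stood 16 h at 37C, then FRET substrate 2 h at room temperature; fluorescence intensity recorded.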

[9] = qHTS assay to identify small molecule agonists of the vitamin D receptor (VDR) signaling pathway - cell viability counter screen (AID 743224); note: nearly all actives have a fitted effect of over 50% in size; note: potency is the fitted concentration of half-maximal effect
Outline: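 VDR-bla cell line, quantitative HTS format; 16 h compound incubation (37C, 5% CO2); ATP-based CellTiter-Glo luminescence measured in the reporter assay wells.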

[10] = qHTS assay to identify small molecule antagonists of the vitamin D receptor (VDR) signaling pathway - cell viability counter screen (AID 743225); note: nearly all actives have a fitted effect of over 50% in size; note: potency is the fitted concentration of half-maximal effect
Outline: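 Luminescent cell viability (CellTiter-Glo) in VDR-bla HEK 293T cells after 16 h compound exposure at 37C in the presence of 3 nM final 1-alpha,25-dihydroxy vitamin D3.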

[11] = qHTS assay to identify small molecule agonists of the NFkB signaling pathway (AID 1159509; active = well fitted curve in the direction sought with a large enough effect in the signal ratio in the repeat runs, not every such curve was filed as active; the % refers to the signal ratio; note: series mostly up to about 61 µM)
Outline: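 NFkB-bla ME-180 cells carry a beta-lactamase reporter under an NF-kB response element. They were plated overnight, then exposed to compounds for 5 h at 37 C. Read-out is LiveBLAzer FRET after 1.5 hr at room temperature (405 nm excitation; 460/530 nm emission).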

[12] = qHTS assay to identify small molecule agonists of the NFkB signaling pathway - cell viability counter screen (AID 1159515; calls by dose curve; note: nearly all actives have a fitted effect of over 55% in size; note: potency is the fitted concentration of half-maximal effect)
Outline: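 Viability in NFkB-bla ME-180 cells was measured by CellTiter-Glo luminescence, 30 min room temperature, in wells already treated 5 hr with compounds and read for reporter FRET.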

[13] = qHTS assay to identify small molecule antagonists of the retinoid-related orphan receptor gamma (ROR-gamma) signaling pathway - cell viability counter screen (AID 1159520); note: nearly all actives have a fitted effect of over 50% in size; note: potency is the fitted concentration of half-maximal effect
Outline: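 Tet-on ROR gamma CHO cells (1,000/well) were plated 4 hr, given compounds in DMSO for 2 hr at 37 C, then induced with 1 uM final doxycycline for 16 hr. Viability was read as ATP by CellTiter-Glo luminescence after 30 min.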

[14] = biological target: Nuclear receptor ROR-gamma (Homo sapiens) (UniProt P51449); experiment: qHTS assay to identify small molecule antagonists of the retinoid-related orphan receptor gamma (ROR-gamma) signaling pathway (AID 1159521; note: nearly all actives have a fitted effect of over 50% in size; note: potency is the fitted concentration of half-maximal effect)
Outline: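 CHO cells expressing RORγ under a TET-on promoter, luciferase under RORE control. Dox 1 uM final, 16 h; compounds added 2 h prior. Luminescence decrease measured.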

[15] = qHTS assay to identify small molecule agonists of the AP-1 signaling pathway - cell viability counter screen (AID 1159525; calls by dose curve; note: nearly all actives have a fitted effect of over 55% in size)
Outline: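 ME-180 AP-1-bla, 2500 cells/well, Opti-MEM + 0.5% dialyzed FBS; overnight 37 °C; cpd 15-pt titration, 5 h 37 °C; CellTiter-Glo 30 min RT; luminescence read; normalised to TOAB and DMSO controls.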

[16] = qHTS assay to identify small molecule agonists of the AP-1 signaling pathway (AID 1159526; calls by dose curve)
[17] = qHTS assay to identify small molecule agonists of the endoplasmic reticulum stress response signaling pathway (AID 1159516; active = well fitted activation curve with a large enough effect in the signal ratio in the repeat runs, not every such curve was filed as active; the % refers to the signal ratio)
Outline: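 ER stress element reporter (bla) in HeLa. 1,500 cells/well, overnight attachment; 5 hr compound; 2 hr RT substrate; dual-emission fluorescence.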

[18] = qHTS assay to identify small molecule agonists of the endoplasmic reticulum stress response signaling pathway - cell viability counter screen (AID 1159517; calls by dose curve)
Outline: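 CellTiter-Glo was added to wells already read for beta-lactamase FRET, and luminescence was recorded 30 min later. Cells: ESRE-bla HeLa, 1,500 per well, compound exposure 5 hr at 37 C.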

[19] = biological target: Vitamin D3 receptor (Homo sapiens) (UniProt P11473); experiment: qHTS assay to identify small molecule agonists of the vitamin D receptor (VDR) signaling pathway (AID 743222; calls by dose curve)
Outline: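 Agonist activity measured in VDR-bla reporter cells. Exposure 16 h, 37C, 5% CO2; detection by B/G FRET substrate, 2 h RT.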

[20] = biological target: Peroxisome proliferator-activated receptor delta (Homo sapiens) (UniProt Q03181); experiment: qHTS assay to identify small molecule agonists of the peroxisome proliferator-activated receptor delta (PPARd) signaling pathway (AID 743212; calls by dose curve)
Outline: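 A PPARd-bla HEK293H line with beta-lactamase under an Upstream Activator Sequence is treated with compounds at 37 C. Substrate loading for 2 h at room temperature precedes the fluorescence measurement.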

Measured: Potency

Sc1ccccc1Cl
not listed: [17] | [18] | [19] | [20]
inactive: all other assays above

CCOP(=S)(OCC)SCn1nnc2ccccc2c1=O
inactive: [11] | [17] | [18] | [13] | [15] | [16]
active: [2] 54.9 µM | [5] 43.6 µM | [9] 54.9 µM | [10] 49 µM

BrCC(Br)C1CCC(Br)C(Br)C1 (stereo not given)
inactive: [1] | [5] | [7] | [10] | [11] | [12] | [13] | [15]

S=C=NCc1ccccc1
inactive: [1] | [2] | [5] | [7] | [19] | [10] | [11] | [12] | [14] | [15]

CCOP(=S)(OCC)Oc1cc(Cl)c(Br)cc1Cl
inactive: [20] | [5] | [6] | [19] | [8] | [10] | [11] | [12] | [13] | [14] | [15]

O=C1c2ccccc2C(=O)C1C(=O)C(c1ccccc1)c1ccccc1
inactive: [2] | [7] | [10] | [11] | [12] | [13] | [15] | [16]

C=CC(=O)OCC(C)O (stereo not given)
not listed: [1] | [2] | [3] | [5] | [8] | [12] | [20]
inactive: all other assays above

CC(=O)C(C)(C)C
inactive: [1] | [2] | [5] | [7] | [9] | [10] | [11] | [12] | [13] | [15] | [16]

CCC(COC(=O)c1cc(OC)c(OC)c(OC)c1)(c1ccccc1)N(C)C (stereo not given)
not listed: [3] | [4] | [6] | [8] | [12] | [16] | [20]
inactive: all other assays above

CCC(Br)(CC)C(=O)NC(N)=O
not listed: [1] | [7] | [8] | [12] | [19] | [20]
inactive: all other assays above

O=S1OC[C@@H]2[C@H](CO1)[C@]1(Cl)C(Cl)=C(Cl)[C@@]2(Cl)C1(Cl)Cl (stereo not given in full)
inactive: [2] | [4] | [7] | [19] | [10] | [11] | [12] | [13]
active: [9] 49 µM | [14] 54.5 µM

COP(=S)(Oc1cc(Cl)c(Br)cc1Cl)c1ccccc1 (stereo not given)
active: [9] 38.9 µM
inactive: [20] | [2] | [7] | [10] | [11] | [12] | [15]

CN1C(=O)C(O)N=C(c2ccccc2)c2cc(Cl)ccc21 (stereo not given)
inactive: [5] | [7] | [9] | [10] | [11] | [12] | [13] | [14] | [15] | [16]

CC(Cl)Cl
not listed: [12]
inactive: all other assays above

O=C=Nc1ccc(Cl)cc1
inactive: [1] | [20] | [7] | [19] | [11] | [17] | [18] | [13] | [14] | [15] | [16]

C/C(=C\c1ccccc1)[N+](=O)[O-]
active: [1] 19.5 µM | [5] 13.8 µM | [7] 43.6 µM | [9] 24.5 µM | [12] 54.9 µM | [13] 27.3 µM | [14] 19.3 µM
inactive: [11] | [15]

C#CCOC(C(=O)OCCN(C)C)(c1ccccc1)c1ccccc1
not listed: [4] | [6] | [8] | [12]
inactive: all other assays above

C=CC(C)=O
not listed: [8] | [14] | [17] | [18] | [19]
inactive: all other assays above

CC1C(=O)C[C@]2(C(C)C)C[C@H]12 (stereo not given in full)
not listed: [7] | [8] | [12]
inactive: all other assays above

CCOP(O)OCC
not listed: [4] | [6] | [12]
inactive: all other assays above

COC1=CC(=O)O[C@@H](CCc2ccccc2)C1
not listed: [1] | [4] | [6] | [8] | [12] | [19]
inactive: all other assays above
